# BAZ2B block – qHTS Assay for Inhibitors of BAZ2B; Potency, µM (doses to about 114 µM), most hits filed as inhibitors; AID 504333, 2011; AlphaScreen BAZ2B-H3K14Ac peptide displacement; 360,000 compounds, 4.4% hits; Bromodomain adjacent to zinc finger domain protein 2B (Homo sapiens), Q9UIF8; further: nearly all actives have a fitted effect of over 60% in size
#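 Protein-peptide AlphaScreen: BAZ2B 50 nM, b-H3K14Ac 50 nM, 1x PBS pH 7.4 + 0.01% Tween-20. Preincubation 30 min RT; cpd 30 min RT (top 110 uM); beads 20 min RT, light-protected.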
# JMJD2A Tudor – qHTS Assay for Inhibitors of JMJD2A-Tudor Domain | Lysine-specific demethylase 4A (Homo sapiens), O75164 | AlphaScreen JMJD2A-Tudor / H3K4me3 peptide binding | Potency, µM (highest dose often 114 µM), most hits filed as inhibitors | 390,000 compounds, 4.4% hits | AID 504339, 2011; further: nearly all actives have a fitted effect of over 50% in size
# G9a inh – qHTS Assay for Inhibitors of Histone Lysine Methyltransferase G9a; Potency, µM (series often up to 102 µM), actives largely listed as inhibitors; 350,000 compounds, 8.8% hits; AID 504332, 2011; G9a H3K9 monomethylation, AlphaScreen, 2 h; further: nearly all actives have a fitted effect of over 75% in size
#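 Methyltransferase reactions run at room temperature for 2 h (20 nM enzyme, 500 nM biotin-H3K9 peptide, 20 uM SAM) after a 15 min compound preincubation; product detected by AlphaScreen beads and anti-H3K9me1 antibody.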
# PI5P4Ka inh – qHTS for Inhibitors of phosphatidylinositol 5-phosphate 4-kinase (PI5P4K); PI5P4Kalpha enzyme, ADP-Glo luminescence, 60 min; stronger effect = lower value; 330,000 compounds, 1.2% hits; max response, %; active means max response of -50% or lower; inconclusive means between -30% and -50%; inactive means -30% or higher; further: value at the top dose of about 77 µM
#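 Single end-point luminescence (ADP-Glo) quantified ADP from PI5P4Kalpha turnover; ATP 5 microM final, 1 h at RT, 0.1% CHAPS and 0.28 mM EGTA in HEPES pH 7.4.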
# PLK1 PBD block – qHTS for Inhibitors of PLK1-PDB (polo-like kinase 1 - polo-box domain): Primary Screen | Potency, µM, most hits filed as inhibitors | Plk1 PBD binding of FITC phosphopeptide, fluorescence polarization | 360,000 compounds, 2.8% hits; further: series mostly up to about 57 µM; nearly all actives have a fitted effect of over 65% in size
# Target sequence (P53350 whole entry, looked up, the tested form may be a part): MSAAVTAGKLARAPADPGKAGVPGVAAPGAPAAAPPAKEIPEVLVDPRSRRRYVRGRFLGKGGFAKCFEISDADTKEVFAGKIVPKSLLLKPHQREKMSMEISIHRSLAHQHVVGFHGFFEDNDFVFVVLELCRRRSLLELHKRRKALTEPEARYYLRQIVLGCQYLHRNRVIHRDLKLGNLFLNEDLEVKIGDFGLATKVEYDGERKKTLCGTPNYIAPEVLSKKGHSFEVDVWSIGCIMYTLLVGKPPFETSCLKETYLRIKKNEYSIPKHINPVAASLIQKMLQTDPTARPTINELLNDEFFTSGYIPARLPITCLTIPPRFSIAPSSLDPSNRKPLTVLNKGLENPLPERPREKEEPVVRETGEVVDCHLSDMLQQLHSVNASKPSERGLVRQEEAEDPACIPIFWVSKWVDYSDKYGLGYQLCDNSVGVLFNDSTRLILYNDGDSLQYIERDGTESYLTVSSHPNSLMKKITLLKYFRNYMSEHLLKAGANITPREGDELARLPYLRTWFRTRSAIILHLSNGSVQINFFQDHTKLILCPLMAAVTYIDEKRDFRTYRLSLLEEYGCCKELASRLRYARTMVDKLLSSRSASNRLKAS
# HP1b binding inh – HTS for Inhibitors of HP1-beta Chromodomain Interactions with Methylated Histone Tails. AlphaScreen HP1-beta / biotin-H3K9me3 peptide binding. Potency, µM (titrated, usually from 114 µM), hits mostly inhibitors. 390,000 compounds, 0.56% hits. AID 540317, 2011; further: nearly all actives have a fitted effect of over 70% in size
#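 HP1-beta protein (50 nM final) preincubated 30 min at room temperature with biotinylated H3(1-18)K9me3 peptide (50 nM) in PBS pH 7.4, 0.01% Tween-20, then compound added for 30 min. AlphaScreen streptavidin donor/nickel chelate acceptor beads (10 ug/mL final), 30 min dark, luminescence read.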
# Hits are given with their value; . = inactive; ? = inconclusive; / = not tested or not shown; [ ] = remark or other dose. Shown are actives, neighbours in structure and some others; about 12% of the full set was active somewhere. Unless noted, the call rests on the fitted dose curve; in most records, active means well fitted curve in the direction sought with a large enough effect; inconclusive means small, poorly fitted or top-dose-only effect, or another doubt; inactive means no such curve, though single readings can be large; an effect the other way counts as inactive or inconclusive.
SMILES,BAZ2B block,JMJD2A Tudor,G9a inh,PI5P4Ka inh,PLK1 PBD block,HP1b binding inh
Cc1sc2c(c1C)CN(C(C)(C)C)CN2C(=O)c1ccccc1,?,.,50µM,.,.,.
COc1ccc(OC)c(NC(=O)Cn2cc(C(=O)c3ccc(Cl)cc3)c(=O)c3cc(OC)ccc32)c1,.,.,.,/,/,.
O=C1c2c(-c3ccc(Br)cc3)noc2CCN1Cc1cn(-c2ccc(Cl)cc2)nn1,/,/,/,.,.,/
COc1cc(C(=S)N2CCC(C)CC2)ccc1O,.,.,7.94µM,/,23.8µM,.
CC(=O)N1c2ccc(S(=O)(=O)Nc3ccc(C)c(C)c3)cc2CC1C (stereo unspecified),/,.,/,/,/,/
COc1ccc(CNC(=O)c2cnn(-c3ccc(C)cc3)c2-n2cccc2)cc1OC,?,.,.,/,/,.
CC(=O)c1cccc(NC(=O)c2ccc(C)o2)c1,.,?,.,.,30µM,.
Cc1cccc(N2CCN(C(=O)C3CCCN(S(=O)(=O)c4ccc5c(c4)oc(=O)n5C)C3)CC2)c1C (stereo unspecified),.,?,.,/,/,.
COc1cc(/C=N/NC(=S)Nc2cccc(S(=O)(=O)N(C)C)c2)cc(OC)c1O,.,.,.,.,.,.
O=C(COc1ccc2ccccc2c1)Nc1ccc(Cc2ccncc2)cc1,?,79µM,.,/,?,.
O=C(Nc1nncs1)C1CC(=O)N(C2CCCC2)C1 (stereo unspecified),.,.,.,.,.,.
O=C(NC1CCCCC1)c1cc(Nc2cccc(C(F)(F)F)c2)nc2ccccc12,.,.,.,/,/,.
COC(=O)N/N=C/c1ccc([N+](=O)[O-])o1,.,.,.,.,.,.
COc1ccccc1C(OC(=O)c1cccs1)C(=O)NCc1ccco1 (stereo unspecified),?,.,45µM,/,.,.
COc1cc(C(c2c(O)nc(SC)[nH]c2=O)c2c(O)nc(SC)[nH]c2=O)cc(OC)c1OC,.,.,.[0.501 µM],.,.,.
O=C1c2cccc3cccc(c23)C(=O)N1c1nccs1,.,.,?,/,.,.
Brc1cccc(OCCN2CCCCC2)c1,?,20µM,7.08µM,.,.,?
CCOc1ccc(NC(=O)CN(C)C(=O)c2ccccc2OCc2c(C)noc2C)cc1OCC,.,.,.,.,.,.
Cc1ccc(NC(=S)NC(=O)/C=C/c2ccco2)c(O)c1,?,?,?,-53.8,.,.
O=C(Cc1ccc(F)cc1)NC1CCS(=O)(=O)C1 (stereo unspecified),.,.,.,.,.,.
CN(C)CCNC(=O)COc1ccc(Cl)cc1Cl,.,?,50.1µM,.,.,.
C[n+]1cc[nH]c1SCC(=O)c1ccccc1,.,.,50µM,.,.,.
Cn1cccc1CC(=O)NNC(=S)Nc1ccc(F)cc1,.,?,?,.,.,.
Cc1ccc(S(=O)(=O)N2CCOCC2)cc1C(=O)NC(=S)N1CC(C)OC(C)C1 (stereo unspecified),.,.,31.6µM,.,.,.
N#CC1(NC(=O)COC(=O)C23CC4CC(CC(O)(C4)C2)C3)CCCCC1,.,.,.,.,.,.
SMILES,BAZ2B block,JMJD2A Tudor,G9a inh,PI5P4Ka inh,PLK1 PBD block,HP1b binding inh
Cc1ccc(-n2cc[nH]c2=S)cc1C,.,35µM,?,.,.,.
O=C(NCCCn1ccnc1)/C(=C\c1ccc(Br)cc1)NC(=O)c1ccccc1,.,?,.,.,11µM,.
C=C(C)[C@@H]1CC[C@]2(C(=O)O)CC[C@]3(C)C(CCC4[C@@]5(C)CC[C@H](O)C(C)(C)C5CC[C@]43C)C12 (stereo partly specified),.,.,.[12.7 µM],.,.,.
CC(c1ccccc1F)n1cc(C(=O)NCCc2ccco2)nn1 (stereo unspecified),.,.,50µM,.,.,.
Cc1cc(=O)[nH]c(SCC(=O)Nc2ccccc2C)n1,.,.,.,.,.,.
OC[C@@H]1[C@@H](c2ccc(F)cc2)C(c2ccc(F)cc2)=NN1c1ccccc1,/,/,.,/,/,/
Cc1ccc(/C=N/NC(=S)N2CCOCC2)cc1,?,.,28.2µM,.,.,.
Cc1cc(C)c2c(-n3cccc3)c(C(=O)NNS(=O)(=O)c3ccc(Br)cc3)sc2n1,?,56µM,?,.,?,.
CCOc1ccc(CCNC(=O)C2CCN(c3nnc(-n4cccc4)s3)CC2)cc1,.,.,.,.,.,.
Cn1c2ccsc2c2cnn(Cc3ccccc3F)c(=O)c21,/,.,/,/,/,/
CC(C1SC(=S)NC1=O)C1SC(=S)NC1=O (stereo unspecified),/,/,/,-77.5,2.12µM,/
S=c1[nH]nc(-c2cccs2)n1Cc1ccccc1,.,?,?,.,.,.
CCc1ccc(NC(=O)CN2C(=O)CCSc3ccccc32)cc1,.,.,.,/,/,.
COCCC(=O)N1CCC(Oc2ccc(C(=O)N3CCCC(OC)C3)cc2)CC1 (stereo unspecified),.,.,.,.,26.7µM,.
Cc1nc(NC(=O)CN2CC(C)OC(C)C2)sc1C(=O)N(C)C (stereo unspecified),.,.,?,.,.,.
COc1cccc(CNS(=O)(=O)c2cnc(N)nc2)c1,.,.,.,/,/,.
COc1cccc(NC(=O)CSc2nc3ccccc3n2C)c1,.,?,.,.,17µM,.
O=C(Nc1ccc(S(=O)(=O)N2CCOCC2)cc1)c1ccco1,.,.,.[12.7 µM],.,.,.
OC(c1ccccc1)c1nc(/C=C/c2ccccc2)cs1 (stereo unspecified),/,/,/,.,.,/
Cc1cccc(-n2c3nc(=O)n(C)c(=O)c-3cc3c(C)nn(-c4ccccc4)c32)c1C,/,.,.,/,/,.
O=C(NCc1ccccc1)c1nc[nH]c1C(=O)NCc1ccccc1,?,.,50µM,.,.,.
CC1CN(C(=O)Nc2ccc(C(=O)NCc3ccccc3F)cc2)c2ccccc2S1 (stereo unspecified),.,.,.,/,/,.
COc1cccc(OC)c1C(=O)NC(=S)NNC(=O)[C@H]1C[C@@H]1c1ccccc1,.,.,?,.,.,.
Cc1ccc(S(=O)(=O)N/N=C/c2cccc([N+](=O)[O-])c2)cc1,.,.,?,.,?,.
O=C(CN1CCN(c2ccccc2F)CC1)c1ccc2cc[nH]c2c1,.,.,25µM,.,.,.
Cc1ccc([N+](=O)[O-])cc1-c1ccc(/C=C(\C#N)c2[nH]nc(N)c2C#N)o1,?,?,.,-54.6,.,.
CCC(Nc1ccc(-c2nc(-c3cccnc3)no2)cc1[N+](=O)[O-])c1ccccc1 (stereo unspecified),.,.,.,/,/,.

# Bioassay records from PubChem BioAssay.
